Data as given in the supplement of paper PMC4371806.
The full ranking holds about 2,300 compounds; the median of “plate-normalized OD600 growth (mean of duplicates)” is about 0.29, and the lowest 2% start at about 0.22. The sample holds the lowest values, similar compounds and a random draw of the others, so the mix is not that of the screen.

System: Escherichia coli BW25113
Test: plate-normalized OD600 growth (mean of duplicates) (OD600 (normalized)); higher = more growth (less inhibition)
Details: 10 µM
Description: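 E. coli BW25113 in LB (100 µl, 96-well, no shaking) was exposed to 10 µM of each compound from a ~30,000-member library and grown at 37°C for 24 h or 15°C for 48 h, in duplicate. Growth was read as OD600 and the duplicate ODs were normalized across screening plates to correct plate-to-plate variation. Hits were >3σ below the mean OD600 at 15°C and <2σ below the mean at 37°C.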

Row | SMILES | plate-normalized OD600 growth (temperature: 15°C, 48 h) | plate-normalized OD600 growth (temperature: 37°C, 24 h)
1 | NC(=O)C1CCN(CCC(=O)Nc2ccccc2)CC1 | 0.208 | 0.651
2 | COc1cc(CCNC(=O)OC(C)(C)C)c([S+]([O-])CSCc2ccccc2)cc1OC (stereo not given) | 0.238 | 0.613
3 | N=c1c(S(=O)(=O)c2ccccc2)c(N)c(CO)c2sc3ccccc3n12 | 0.236 | 0.601
4 | COC(=O)C1=NN(c2ccccc2Cl)C2(S1)c1ccccc1C(C)=NN2c1ccccc1 (stereo not given) | 0.234 | 0.641
5 | CCOC(=O)/C(C(C)=O)=C1/SCC(C)S1 (stereo not given) | 0.235 | 0.609
6 | CCc1c(C)nc2[nH]nc(-c3ccccc3C)n2c1=O | 0.245 | 0.626
7 | COc1c(Cl)cnc(Cl)c1C(N)=O | 0.265 | 0.636
8 | CC(=O)c1cnn(-c2ccccc2)c1C | 0.259 | 0.623
9 | COc1ccc(OC)c(NC(=O)c2ccc(N3C(=O)/C(=C/c4ccc(Cl)cc4)N=C3c3ccccc3)cc2)c1 | 0.216 | 0.634
10 | O=C(O)CCCN1C(=O)C(=O)C(=C(O)c2ccccc2)C1c1ccc(Br)cc1 (stereo not given) | 0.226 | 0.646
11 | C/C(CC(=O)Nc1ccc(N(C)C)cc1)=N\NC(=O)COc1ccc(C)cc1 | 0.236 | 0.627
12 | O=C(CC(=O)Nc1cccc(Cl)c1)N/N=C\c1ccccc1 | 0.246 | 0.616
13 | Cc1ccc(C=Nc2ccc(-c3ccc(N=Cc4ccc(C)o4)c(C)c3)cc2C)o1 | 0.224 | 0.622
14 | CCCc1ccc(OCC(=O)NNC(=S)Nc2ccccc2)cc1 | 0.244 | 0.618
15 | COc1cc(C(=S)N2CCCCC2)ccc1OC(=O)c1ccccc1 | 0.00796 | 0.606
16 | N#CC1=C(N)Oc2n[nH]c(-c3cccs3)c2C12C(=O)Nc1ccc([N+](=O)[O-])cc12 (stereo not given) | 0.265 | 0.618
17 | O=C(Nc1ccc(Cl)cc1Cl)c1cnccn1 | 0.245 | 0.607
18 | Cc1noc(N)c1C(N)=S | 0.247 | 0.612

Row | SMILES | plate-normalized OD600 growth (temperature: 15°C, 48 h) | plate-normalized OD600 growth (temperature: 37°C, 24 h)
19 | NS(=O)(=O)c1ccc(CCn2c(-c3ccc(S(=O)(=O)N4CCCC4)cc3)csc2=Nc2cccc(C(F)(F)F)c2)cc1 | 0.257 | 0.65
20 | CC(C)(C)NC(=O)c1cc(NC(=O)C(F)(F)F)cc(NC(=O)C(F)(F)F)c1 | 0.234 | 0.605
21 | CC12CCC(C1)C(C)(C)C2NC(=O)c1cccs1 (stereo not given) | 0.26 | 0.639
22 | CCCCCCCCNC(=O)C(=O)Nc1cccc(F)c1 | 0.244 | 0.564
23 | COc1ccc(C(=O)NCC(=O)N/N=C(\C)c2cccc(N)c2)cc1OC | 0.249 | 0.633
24 | Nc1[nH]c(=O)c(CO)c(N)c1S(=O)(=O)c1ccccc1 | 0.211 | 0.632
25 | Cc1nc(-c2ccccn2)nc(NCCNc2cccc(C(F)(F)F)n2)c1Cl | 0.257 | 0.626
26 | COc1ccc(NC(=O)/C=C/c2cccc(Oc3ccccc3)c2)cc1 | 0.245 | 0.633
27 | O=C(CNC(=O)C(c1ccccc1)c1ccccc1)N/N=C/c1ccc(-c2ccc(Cl)c(Cl)c2)o1 | 0.238 | 0.611
28 | CCOC(=O)C(=CNNc1ccnc2cc(Cl)ccc12)C(=O)OCC | 0.26 | 0.616
29 | Cc1nnsc1C(=O)Nc1ccc(CN2CCS(=O)(=O)CC2)cc1 | 0.244 | 0.614
30 | CCOc1ccc(NC(=O)CSc2nc(C)cc(COC)c2C#N)cc1 | 0.21 | 0.638
31 | O=S(=O)(c1cc(Br)c(Br)s1)N1CCCCC1 | 0.262 | 0.63
32 | Cc1cc2c(cc1C)CN(c1ccc(C(=O)N/N=C/c3ccccc3O)cc1)C2 | 0.25 | 0.63
33 | CC(=O)C1C(=O)CC(C)(O)C(C(C)=O)C1c1ccc(Br)cc1 (stereo not given) | 0.25 | 0.616
34 | Cc1cc(=O)n2c(-c3ccc(Cl)cc3)csc2n1 | 0.239 | 0.607
35 | COc1ccc(/C(C)=N\NC2=NCCCN2)cc1 | 0.214 | 0.597
